Hit rate of the full screen: of about 99,000 compounds, about 340 (0.34%) were called active. This excerpt belongs to a sample that is enriched for actives. Unmarked numbers belong to inactive results. Rule as the data show it: active = TR-FRET ratio above about 2300; inactive = the rest.
Test: signal artefacts in PPARgamma/SRC-1 readout – biochemical, TR-FRET emission ratio, artefact control for PPARgamma SRC-1 recruitment agonists, primary screen (AID 1051)
Conditions: TR-FRET detection artefact counter-screen, at 8 µM, hits give high values
For `COc1cc(-n2c(=S)[nH]c3ccc(C)cc3c2=O)c(Cl)cc1Cl`, the TR-FRET ratio was 2560 (active). `O=C1N=c2ccccc2=C/C1=C\c1c(O)[nH]c(=S)[nH]c1=O` gave a TR-FRET ratio of 1870. `OCC#CC[N+]1(CC#Cc2ccccc2)CCCC1` showed a TR-FRET ratio of 1790. Molecule `COc1ccc(C2N3CC(C)(C)CN23)cc1` (stereo not given) has a TR-FRET ratio of 1740. `CCOP(=O)(OCC)C(NC(=O)c1ccc(C)cc1)C(Cl)(Cl)Cl` (stereo not given) gave a TR-FRET ratio of 1720.

Reference: PubChem BioAssay AID1051 (The Scripps Research Institute Molecular Screening Center, 2008)
